# Experimental data: PubChem BioAssay AID588397 (National Center for Advancing Translational Sciences (NCATS), 2011)
# Screen size: about 1,300 compounds; about 1,000 (77%) were called active. Not shown: some 7% with an inconclusive outcome. Calls follow the shape of the dose curve; as a rule, active = well fitted inhibition curve with a large enough effect; inconclusive = small, poorly fitted or top-dose-only effect; inactive = no such curve, though single readings can be large or run the other way. The set was probably picked from earlier hits. The list shows a part of the results.
# Assay: qHTS of small molecules that selectively kill Giardia lamblia: Hit Validation.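 Also: viability measured as ATP content by luminescence so killing lowers signal; trophozoites exposed to compounds for 48 h anaerobically at 37 °C; nearly all actives have a fitted effect of over 65% in size.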
# Conditions: Giardia lamblia trophozoite viability, dose-response; series mostly up to 38.3 µM; activity change, negative = killing: at the top concentration
# Outline: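 HTS viability screen: compound-treated trophozoites (100 cells/well) are kept anaerobic at 37 deg C for 48 hrs, and surviving cells are detected through ATP-dependent luminescence.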
# % is scaled to controls: 0 for no effect and ±100 for the full control effect; potency is read from the fitted curve at half-maximal effect.
Structure (SMILES),Potency,"activity change, negative = killing"
CCN1CCN(Cc2ccc(NC(=O)Nc3ccccc3)cc2)CC1,9180 nM (active),–
CCC(=O)N1CCN(c2ccc(NC(=O)c3ccc([N+](=O)[O-])o3)cc2)CC1,918 nM (active),–
Cc1cc(Nc2ccccc2)c2c([N+](=O)[O-])ccc(C)c2n1,259 nM (active),–
O=C(NNC(=O)c1cc(-c2ccncc2)nc2ccccc12)c1ccccc1O,–,-14.2% (inactive)
CCCC12CN3CC(C)(CN(C1)C3c1ccc([N+](=O)[O-])o1)C2=O (stereo not given),1830 nM (active),–
COc1ccc(OCc2nnc3n2N=C(c2ccc(OC)cc2)CS3)cc1,–,-24.4% (inactive)
NC(=O)c1c(NC(=O)CCCn2cnc([N+](=O)[O-])n2)sc2c1CCCC2,7290 nM (active),–
COc1ccc(S(=O)(=O)Nc2c(O)c3ccccc3oc2=O)cc1,–,-9.08% (inactive)
CC(C)Oc1cc(O)c2c(=O)c(-c3ccc(O)cc3)coc2c1,516 nM (active),–
Cc1ccc(-c2nc3ncccc3o2)cc1NC(=O)c1ccc([N+](=O)[O-])o1,918 nM (active),–
CCCOC(=O)/C(=C\c1ccc([N+](=O)[O-])o1)NC(=O)c1ccccc1,729 nM (active),–
CCC12CN3CC(CC)(CN(C1)C3c1ccc([N+](=O)[O-])o1)C2=O (stereo not given),4100 nM (active),–
O=C(Nc1csc([N+](=O)[O-])c1)Nc1ccccc1Cl,1630 nM (active),–
CCOC(=O)N1CCN(C(=O)c2ccc(Cl)c(NC(=O)c3cccs3)c2)CC1,–,19.9% (inactive)
CC1CS(=O)(=O)CCN1N=Cc1ccc([N+](=O)[O-])o1 (stereo not given),365 nM (active),–
O=C(NCc1ccco1)NC(=O)c1csc([N+](=O)[O-])c1,1630 nM (active),–
O=C(Nc1ccc(-c2nc3ncccc3o2)cc1)c1ccc([N+](=O)[O-])o1,1300 nM (active),–
CC(C)(C)C(=O)N1CCN(c2ccc(NC(=O)c3ccc([N+](=O)[O-])o3)cc2)CC1,1450 nM (active),–
CCN1C[C@@H]2[C@@H]3C(=O)N(C)C(=O)[C@@H]3[C@](C)(C1=O)N2C(=O)c1ccc(Cl)c(Cl)c1,–,-11.8% (inactive)
O=[N+]([O-])c1cnc2ccccn12,2050 nM (active),–
CC(NC(=O)COc1cccnc1[N+](=O)[O-])c1ccc(Cl)cc1 (stereo not given),5160 nM (active),–
Cc1c(NC(=O)c2cc(-c3ccc(Cl)c(Cl)c3)on2)c(=O)n(-c2ccccc2)n1C,–,-4.32% (inactive)
CCCCCCCC(=O)N/N=C/c1ccc([N+](=O)[O-])o1,579 nM (active),–
CN(C)S(=O)(=O)c1ccc(N2CCCC2)c(C(=O)N2CCN(c3ccc([N+](=O)[O-])cc3)CC2)c1,1830 nM (active),–

Structure (SMILES),Potency,"activity change, negative = killing"
NC(=S)N/N=C1\c2ccccc2-c2c(C(=O)O)cccc21,–,-2.7% (inactive)
CN=C1C=C/C(=N/N=c2\ccn(O)cc2C)C=C1C,1450 nM (active),–
O=C(CCc1ccccc1)Nc1ncc([N+](=O)[O-])s1,230 nM (active),–
CCN(CC)CCCNc1nc2ccccc2c2[nH]c3ccc(OC)cc3c12,183 nM (active),–
COc1ccc(NS(=O)(=O)c2ccc(C)cc2)c([N+](=O)[O-])c1,1830 nM (active),–
Cc1ccc([N+](=O)[O-])c(C(=O)Nc2cccnc2Cl)c1,–,-9.71% (inactive)
COc1cccc(CNCc2cccc(Br)c2)c1OC,–,7.37% (inactive)
CCN(C(=O)C1CCN(S(=O)(=O)c2ccc3c(c2)oc(=O)n3C)CC1)c1cccc(C)c1,–,-7.64% (inactive)
O=C1SCCN1N=Cc1ccc([N+](=O)[O-])o1,326 nM (active),–
COc1ccccc1Nc1cc(C)nc2c(C)ccc([N+](=O)[O-])c12,2590 nM (active),–
N#C/C(=C/c1ccc(O)c([N+](=O)[O-])c1)C(=O)Nc1ccccc1,3260 nM (active),–
O=[N+]([O-])c1ccc(/C=N/Nc2nc(N3CCCC3)nc(N3CCCC3)n2)o1,2050 nM (active),–
Cc1ccc2nc(NC(=O)C3CCCN(S(=O)(=O)c4cnc[nH]4)C3)sc2c1 (stereo not given),–,-7.55% (inactive)
Cc1ccc(C)c(N2CCN(C(=S)Nc3ccc4nc(N5CCN(C)CC5)cc(C)c4c3)CC2)c1,1300 nM (active),–
COC1C(OC(=O)/C=C/C=C/C=C/C=C/C(=O)O)CCC2(CO2)C1C1(C)OC1CC=C(C)C (stereo not given) (tested in a mixture with another compound),1.5 nM (active),–
CC(NC(=O)COc1cccnc1[N+](=O)[O-])c1ccc(F)cc1 (stereo not given),5790 nM (active),–
Cc1ccc(S(=O)(=O)N2[C@@H](c3ccc(F)cc3)C(C(=O)O)=CC[C@H]2c2ccc3c(c2)OCO3)cc1,–,-45.2% (inactive)
CC(C)Cn1c(=S)[nH]c2cc(C(=O)NCc3ccccc3F)ccc2c1=O,–,2.52% (inactive)
Cc1ccccc1C(=O)Nc1ccc2c(c1)OCCO2,3650 nM (active),–
CCOc1cc([N+](=O)[O-])cc(/C=C2/NC(=O)N(Cc3ccccc3F)C2=O)c1O,1630 nM (active),–
CC(C)C(=O)N1CCN(c2ccc(NC(=O)c3ccc([N+](=O)[O-])o3)cc2)CC1,1030 nM (active),–
O=C(N/N=C/c1ccc([N+](=O)[O-])o1)C1CCCC1,516 nM (active),–
Cc1ccc(-c2c(C(=O)N/N=C/C3CC=CCC3)nnn2-c2nonc2N)cc1 (stereo not given),–,-19.1% (inactive)
O=C(CCS(=O)(=O)c1ccccc1)Nc1ncc([N+](=O)[O-])s1,1160 nM (active),–

Structure (SMILES),Potency,"activity change, negative = killing"
COc1ccc(-c2nc(CSCC(=O)NC3CCCC3)c(C)o2)cc1OC,–,-30.1% (inactive)
COc1ccc(/C=N/Nc2cc(C)nc3c(C)cccc23)cc1,818 nM (active),–
COc1ccccc1NCCC(=O)OCC(=O)NC1CCCCCC1,–,-3.6% (inactive)
O=[N+]([O-])c1ccc(/C=N/n2c(CO)nc3ccccc32)s1,650 nM (active),–
C[C@]12c3[nH]c4ccc(Cl)cc4c3CCN1C(=O)[C@@H](CC(=O)NCCN1CCOCC1)C[C@@H]2C(=O)N1CCOCC1,–,-36.2% (inactive)
Cc1nn(-c2nc3ccccc3[nH]2)c(=O)c2ccccc12,230 nM (active),–
COc1ccc(C(=O)C(C)OC(=O)CNC(=O)C2CCCCC2)cc1 (stereo not given),4600 nM (active),–
COc1ccc(NC(=O)c2ccc([N+](=O)[O-])o2)cc1,1030 nM (active),–
CC(=O)c1ccc(NC(=O)c2ccc([N+](=O)[O-])o2)cc1,818 nM (active),–
O=C1c2ccc3c4c(ccc(c24)C(=O)N1CCCCO)C(=O)N(CCCCO)C3=O,1830 nM (active),–
COc1ccc(-n2nc([N+](=O)[O-])c(=NCCc3ccccc3)n2O)cc1,1160 nM (active),–
O=c1c2c([N+](=O)[O-])cc([N+](=O)[O-])cc2nc2ccccn12,2590 nM (active),–
Cc1cccc(NC(=O)c2ccc([N+](=O)[O-])o2)c1,729 nM (active),–
O=C(COc1cccnc1[N+](=O)[O-])Nc1cccc2ccccc12,4600 nM (active),–
O=C(/C=C/c1cccnc1)/C=C/c1cccnc1,18300 nM (active),–
CC1(C)Oc2cc3oc(-c4cc(O)cc(O)c4)cc3cc2CC1O (stereo not given),1450 nM (active),–
O=C(N/N=C/c1ccc([N+](=O)[O-])o1)C1CC1,1160 nM (active),–
Fc1ccc(CN2CC[C@H]3C=CCc4cccc(c43)C2)cc1,–,-8.09% (inactive)
O=C(COC(=O)c1cc(Cl)ccc1O)NC(=O)NCc1ccccc1,–,1.53% (inactive)
Cc1ncc([N+](=O)[O-])n1CCOC(=O)c1cc(Cl)cc(Cl)c1N,163 nM (active),–
O=C(c1ccco1)N1CCN(c2c([N+](=O)[O-])nn(-c3cccc(Cl)c3)[n+]2[O-])CC1,2590 nM (active),–
O=C(N/N=C/c1ccc([N+](=O)[O-])s1)c1cccnc1,2310 nM (active),–
CCCCC12CN3CC(C)(CN(C1)C3c1ccc([N+](=O)[O-])o1)C2=O (stereo not given),2050 nM (active),–
O=C1c2cc([N+](=O)[O-])cc3cc([N+](=O)[O-])cc(c23)C(=O)N1c1ccccn1,1830 nM (active),–

Structure (SMILES),Potency,"activity change, negative = killing"
O=C(Nc1ccc2c(c1)OCCO2)c1cc(-c2ccccn2)nc2ccc(Br)cc12,4100 nM (active),–
N/C(=N/OC(=O)c1ccccc1Cl)c1ncc([N+](=O)[O-])s1,1630 nM (active),–
CCOc1ccccc1C(=O)Nc1ccc2nc(N3CCN(c4ncccn4)CC3)cc(C)c2c1,3260 nM (active),–
O=C(CCS(=O)(=O)Cc1ccccc1)Nc1ncc([N+](=O)[O-])s1,650 nM (active),–
CC(=O)c1cccc(NC(=O)c2ccc([N+](=O)[O-])o2)c1,1160 nM (active),–
O=C(Nc1ccc(O)c2c(=O)cc(-c3ccccc3Cl)oc12)c1ccc(F)cc1,–,-9.71% (inactive)
COc1cc(C(=O)NC(=S)Nc2ccc(Cl)cn2)cc(OC)c1OC,–,-7.19% (inactive)
Cc1ccc(N2CC(C(=O)Nc3ncc([N+](=O)[O-])s3)CC2=O)cc1 (stereo not given),365 nM (active),–
O=C(NC(=S)Nc1ccc(CN2CCOCC2)cc1)c1ccc([N+](=O)[O-])cc1Cl,4100 nM (active),–
O=C1c2ccccc2C(=O)c2c1ccc1c(=O)n(C3CCCCC3)[nH]c21,2310 nM (active),–
O=c1c([N+](=O)[O-])cccn1Cc1cccc(Br)c1,2050 nM (active),–
O=c1[nH]c(=O)c2cc([N+](=O)[O-])cc([N+](=O)[O-])c2[nH]1,4100 nM (active),–
COc1cc(C(=S)N2CCOCC2)ccc1OC(=O)/C=C/c1ccco1,–,7.28% (inactive)
O=C(COc1cccnc1[N+](=O)[O-])N1CCc2ccccc21,4100 nM (active),–
O=C(CSc1cccc[n+]1[O-])Nc1cc2c(cc1Cl)C(=O)c1ccccc1C2=O,2900 nM (active),–
CCOc1ccc2nc(NC(=O)c3c([N+](=O)[O-])cnn3CC)sc2c1,1830 nM (active),–
COc1ccc(CCNC(=O)C23CCC(C)(C(=O)C2=O)C3(C)C)cc1OC (stereo not given),–,-8.09% (inactive)
Cc1cc([N+](=O)[O-])nn1Cc1ccc(F)cc1,2900 nM (active),–
Cc1ccc(NC(=O)c2ccc([N+](=O)[O-])o2)cc1C,460 nM (active),–
CC(=O)NCCNC(=O)c1ccc(CSc2ccc(Cl)cc2)cc1,–,-13.7% (inactive)
O=C(Nc1ccc2c(c1)OCCO2)c1ccc(Br)o1,5160 nM (active),–
CCCCNC(=O)/C(=C\c1ccc([N+](=O)[O-])o1)NC(=O)c1ccccc1,1030 nM (active),–
COc1ccc(-n2nc([N+](=O)[O-])c(=NCCc3ccc(Cl)cc3)n2O)cc1,1450 nM (active),–
